Screening data deposited in PubChem by Paczesny and Yang Labs, IUPUI and University of Michigan.
ST2 inh: inhibitors of human ST2 (IL1RL1) binding to IL-33, primary screen, biochemical, AlphaLISA; AID 1259354, 2018; inhibition, % for hits at 17 µM; AlphaLISA ST2-Fc/biotin-IL-33 interaction, 1 h; 78,000 compounds, 2.3% hits; Interleukin-1 receptor-like 1 (Homo sapiens), Q01638; in the data active = inhibition above about 30%
Target sequence (Q01638 whole entry, looked up): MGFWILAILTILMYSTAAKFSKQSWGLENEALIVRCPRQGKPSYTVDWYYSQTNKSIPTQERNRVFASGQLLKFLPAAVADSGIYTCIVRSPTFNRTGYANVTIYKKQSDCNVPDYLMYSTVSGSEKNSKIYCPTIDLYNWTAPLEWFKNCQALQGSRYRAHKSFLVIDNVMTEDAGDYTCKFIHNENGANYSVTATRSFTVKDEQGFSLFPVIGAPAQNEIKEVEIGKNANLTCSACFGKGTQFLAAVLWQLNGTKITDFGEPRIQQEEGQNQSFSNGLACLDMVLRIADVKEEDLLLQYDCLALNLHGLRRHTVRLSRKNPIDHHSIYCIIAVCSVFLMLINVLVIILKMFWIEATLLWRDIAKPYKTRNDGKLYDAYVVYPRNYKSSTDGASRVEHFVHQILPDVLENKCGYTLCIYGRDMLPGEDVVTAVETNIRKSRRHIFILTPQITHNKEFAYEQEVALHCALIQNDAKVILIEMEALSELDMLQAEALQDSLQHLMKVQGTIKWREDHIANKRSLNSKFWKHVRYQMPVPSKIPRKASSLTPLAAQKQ
Large screens that a line does not name were inactive. Many of the other results were omitted from the sample, so hits are more common in it than they were.

O=C(Nc1ccc(N2CCCC2)cc1)c1ccccc1F	ST2 inh 68%
Cc1cc(N2CCN(C)CC2)nc2ccc(NC(=O)CCC(=O)NCCN3CCOCC3)cc12	none
O=C(c1ccc(S(=O)(=O)N2CCCC2)cc1)N1CCN=C1SCc1ccc(Cl)cc1	none
Cc1cc(-c2nn(-c3ccccc3F)cc2CN(Cc2nccn2C)C(C)C)c(C)s1	none
CC(=O)NC(=O)c1cc2cc(Br)ccc2oc1=Nc1ccccc1F	none
CCc1n[n+]2c(C)cc(C)nc2s1	none
Cc1cnc(N2CCC(O)(c3ccccc3)CC2)nc1N(C)C	ST2 inh 35%
Cc1cccc(N2C(=O)CC(N3CCOCC3)C2=O)c1 (configuration not stated)	none
O=C(Nc1ccc(-c2nc3ccccc3s2)cc1)C(F)(F)F	none
O=C(N=c1scc(-c2ccc(Cl)cc2)n1Cc1ccco1)c1ccccc1	none
CN(C)c1nc2nonc2nc1N1CCCC1c1ccccn1 (configuration not stated)	none
COCc1cc(C)nc2sc(C(=O)c3ccccc3)c(N)c12	none
CCN(CC)S(=O)(=O)c1ccc2oc(C(=O)NC3CCCCC3C)c(C)c2c1 (configuration not stated)	none
N#CSC(C#N)Cc1cccc([N+](=O)[O-])c1 (configuration not stated)	ST2 inh 37%
CC1=NN(c2ccc(Br)cc2)C(=O)/C1=C/c1cccs1	ST2 inh 39%
O=C(Nc1ccc([N+](=O)[O-])cc1)C1CC(=O)N(c2ccc(F)cc2)C1 (configuration not stated)	none
Cc1ccc(C2C3=C(Nc4c2c(=O)[nH]c(=O)n4C)c2ccccc2C3=O)cc1 (configuration not stated)	ST2 inh 38%
Cc1ccc(C(=O)Cn2c(C)csc2=Nc2ccccc2)cc1	ST2 inh 41.0%
Cc1cc(S(=O)(=O)NC2CCCCC2)ccc1Cl	none
CCN1C(=O)N(CCCc2cccnc2)C(=O)C12CCN(Cc1cnc(-c3ccccc3)s1)CC2	none
O=C1c2ccc(F)cc2C(=O)N1c1cccnc1	none
Cn1c2c(c(=O)[nH]c1=O)C(c1ccc([N+](=O)[O-])o1)C1=C(N2)c2ccccc2C1=O (configuration not stated)	none
O=C1c2ccc(Oc3ccc4c(c3)C(=O)N(c3nccs3)C4=O)cc2C(=O)N1c1nccs1	none
COCc1cc(C)n(CC(=O)c2ccccc2)c(=O)c1C#N	none
O=C(NC[C@H]1O[C@@H](CO)[C@@H](O)[C@H]1N1CCN(c2cccc(C(F)(F)F)c2)CC1)c1ccc(C(F)(F)F)cc1	none
CCn1cc(CNC(=O)c2cn(Cc3ccc(OC)cc3)nn2)cn1	none
Cn1c(=O)cc(SCC(=O)N2CCCCCC2)c2ccccc21	none
Cc1cc(C(=O)NC2C3CC4CC(C3)CC2C4)ccc1[N+](=O)[O-] (configuration not stated)	none
COc1ccc(NC(=O)c2cc3c(=O)n4cccc(C)c4nc3n2C)c(OC)c1	none
O=[N+]([O-])c1cc2c(cc1CN1CCN(c3cccc(Cl)c3)CC1)OCO2	ST2 inh 36%
CN(C)CCNC(=O)c1ccc2c(c1)N(Cc1ccccc1)C(=O)CS2	none
Brc1ccc(-c2cn3ccc4ccccc4c3n2)cc1	none
CCN(c1ccc(C)c(C)c1)S(=O)(=O)c1ccc2c(c1)c(=O)n(C)c(=O)n2C	none
O=C(Nc1c(C(=O)Nc2ccc(F)cc2)oc2ccccc12)c1ccco1	none
c1ccc2c(CN3CCCCC3CCn3ccnc3)ccnc2c1 (configuration not stated)	none
Cc1ccc(S(=O)(=O)N2CCN(c3nc(C)cc(N4CCOCC4)n3)CC2)cc1	none
CCOC(=O)C1(CC2CC2)CCN(Cc2ccc(SC)cc2)CC1	none
O=C1NC(=O)/C(=C/c2ccc(-c3cccc(Cl)c3Cl)o2)N1	none
O=C1CC(c2ccncc2F)c2c(n[nH]c2-c2ccc(Cl)cc2)N1 (configuration not stated)	none
O=C(O)CC1(CC(=O)N[C@H]2CO[C@H]3[C@@H]2OC[C@@H]3n2nnnc2Oc2ccc(-n3cncn3)cc2)CCCC1	none
Cc1cc(C)cc(C(=O)N(c2ccc(C)c(C)c2)C2C=CS(=O)(=O)C2)c1 (configuration not stated)	none
CC(Oc1ccccc1)C(=O)N1CCN(c2ccc([N+](=O)[O-])cc2)CC1 (configuration not stated)	ST2 inh 48%
N#C/C(=C\c1ccc(Br)o1)c1nc(-c2ccc(Cl)cc2)cs1	ST2 inh 31%
O=C1N(Cc2cccc(Cl)c2)C[C@@H]2C[C@@H](c3ccc4nsnc4c3)N3CCC[C@@]123	ST2 inh 40.0%
COc1ncc(CN2CCOC(Cc3cccc4ccccc34)C2)cn1 (configuration not stated)	none
Cc1cccc(NC(=O)CSc2cn(CCNC(=O)c3ccccc3F)c3ccccc23)c1C	none
O=C(N=c1scc(-c2ccccc2)n1-c1ccccc1)c1ccco1	none
CCc1nnc(NC(=O)CSc2ncn[nH]2)s1	none
Fc1cnccc1N1CCN(Cc2ccccc2OC(F)F)CC1	none
COc1ccccc1CNc1ccc2c(c1)ncn2C(C)(C)C	none
Cn1cc(CC(=O)NCCN2CCc3ccccc3C2)c2ccccc21	none
CCc1ccc(NC(=O)c2cc3ccccc3o2)cc1	none
Cc1occc1C(=O)Nc1ccccc1C(N)=O	none
Nc1cc(S(=O)(=O)c2ccc(Cl)cc2)ccc1Cl	none
O=C1SC(Nc2ccc(I)cc2)C(=O)N1c1ccccc1 (configuration not stated)	none
COc1ccc(-c2ncnn2-c2sc3c(c2C#N)CCCCC3)cc1OC	ST2 inh 44.0%
O=C1C(=Cc2cccn2-c2ccccc2)C(=O)c2ccccc21	ST2 inh 31.0%
CC(C)C(C(=O)Nc1ccccc1Br)N1C(=O)c2ccccc2C1=O (configuration not stated)	none
O=C(Cc1ccccc1)Nc1cccc(-c2nc3ccccc3s2)c1	none
COc1ccc(Cl)cc1NC(=O)N1CCC(n2cc(C3CC3)nn2)CC1	none
O=c1cc(-c2ccccc2)nc2c(n1)NON2	none
CCOC(=O)c1cnc2c(ccc3ccccc32)c1NCCCN1CCOCC1	none
COC(=O)c1ccc(C(=O)Nc2sc3c(c2C#N)CCCCC3)cc1	none
O=C(C1CNCCO1)N1CCC(c2cc(Cc3ccccc3)[nH]n2)CC1 (configuration not stated)	none
C=CCc1ccc(OCCN2CCNCC2)c(OC)c1	none
COc1cc(OC)cc(N2C(=O)CC(Sc3ncn[nH]3)C2=O)c1 (configuration not stated)	none
COc1ccc2nc(N=C(N)NC(=O)Cc3ccc(Cl)cc3)nc(C)c2c1	ST2 inh 35.0%
COC(=O)CCNC(=O)c1nn(CC2CC2)c2c1CN(C(=O)c1ccccc1F)CC2	none
CCOc1ccc(/C=C2\N=C(c3ccc([N+](=O)[O-])cc3)OC2=O)cc1	none
Cc1nc2ccc(N(C)C)cc2s1	ST2 inh 33.0%
O=C(C1CC1)N1CCc2cc(Br)cc(S(=O)(=O)NCc3cccs3)c21	none
CCNC(=O)C1CCN(C(=O)CSCc2ccccc2Cl)C1 (configuration not stated)	none
CCOc1ccccc1NC(=O)CCC(=O)c1ccc(F)cc1	none
CNc1cc(-c2ccc3ccccc3n2)c2cc[nH]c2n1	ST2 inh 52.0%
CCC(C)NC(=O)C1c2ccccc2C(=O)N2CCc3ccccc3C12 (configuration not stated)	none
COc1ccc(CN2CC[C@H](c3nnc(-c4ccccc4)o3)C2)cc1	none
O=C(NC(Nc1ccc(Cl)cc1)C(Cl)(Cl)Cl)c1cccnc1 (configuration not stated)	none
